Screening data: PubChem, The Scripps Research Institute Molecular Screening Center
In the library only some 2.7% were active in any assay of this set; here they are far more common.
TCR CD3 inh = inhibitors of human TCR-CD3 interaction, primary screen, biochemical, fluorescence, TAMRA-labeled TCR probe. inhibition, % at 9.4 µM. 0.37% of 360,000 active. AID 651800, 2012. T-cell receptor (TCR); in the data active means inhibition above about 19%;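 further: recombinant mutant TCR 2C K166C tagged with TAMRA read by polarization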
PAFAH1B2 FP inh = PAFAH1B2 enzyme inhibitors, primary screen, biochemical, fluorescence polarization, human | Platelet-activating factor acetylhydrolase IB subunit alpha2 (Homo sapiens), P68402 | recombinant PAFAH1B2, FP-rhodamine activity probe | inhibition, % at 3.39 µM | 1.2% of 340,000 active;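 active means inhibition above the mean of all tested compounds plus 3 SD, cut at about 24% in these data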
Target sequence (P68402 whole entry, looked up): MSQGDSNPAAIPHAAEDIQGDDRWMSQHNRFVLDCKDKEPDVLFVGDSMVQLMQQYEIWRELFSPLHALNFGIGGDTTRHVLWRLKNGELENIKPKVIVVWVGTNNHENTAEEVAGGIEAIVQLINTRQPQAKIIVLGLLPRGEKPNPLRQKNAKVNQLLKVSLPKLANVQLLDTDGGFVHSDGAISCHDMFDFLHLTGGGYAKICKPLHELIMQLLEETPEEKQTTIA
PAFAH2 inh = PAFAH2 enzyme inhibitors, primary screen, biochemical, fluorescence polarization, human. recombinant PAFAH2, FP-rhodamine activity probe. Platelet-activating factor acetylhydrolase 2, cytoplasmic (Homo sapiens), Q99487. 0.99% of 340,000 active. inhibition, % at 3.39 µM;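 active means inhibition above the mean over all tested compounds plus 3 SD, cut at about 30% in these data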;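 further: inhibitors block probe labeling of enzyme so polarization drops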
PAFAH1B3 inh = PAFAH1B3 enzyme inhibitors, primary screen, biochemical, fluorescence polarization, human; recombinant PAFAH1B3, FP-rhodamine probe; inhibition, % at 3.39 µM; 0.28% of 340,000 active; AID 492972, 2010;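 active means inhibition above the screen-wide average of all tested compounds plus 3 SD, cut at about 25% in these data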
pPAFAH FP inh = pPAFAH enzyme inhibitors, primary screen, biochemical, fluorescence polarization, human | recombinant pPAFAH, FP-rhodamine probe fluorescence polarization | inhibition, % at 3.39 µM | 1.5% of 330,000 active;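 active means inhibition above the mean inhibition across the screen plus 3 SD, cut at about 25% in these data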;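 further: inhibitors block binding of the rhodamine activity-based probe so polarization drops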
Target sequence (Q13093 whole entry, looked up): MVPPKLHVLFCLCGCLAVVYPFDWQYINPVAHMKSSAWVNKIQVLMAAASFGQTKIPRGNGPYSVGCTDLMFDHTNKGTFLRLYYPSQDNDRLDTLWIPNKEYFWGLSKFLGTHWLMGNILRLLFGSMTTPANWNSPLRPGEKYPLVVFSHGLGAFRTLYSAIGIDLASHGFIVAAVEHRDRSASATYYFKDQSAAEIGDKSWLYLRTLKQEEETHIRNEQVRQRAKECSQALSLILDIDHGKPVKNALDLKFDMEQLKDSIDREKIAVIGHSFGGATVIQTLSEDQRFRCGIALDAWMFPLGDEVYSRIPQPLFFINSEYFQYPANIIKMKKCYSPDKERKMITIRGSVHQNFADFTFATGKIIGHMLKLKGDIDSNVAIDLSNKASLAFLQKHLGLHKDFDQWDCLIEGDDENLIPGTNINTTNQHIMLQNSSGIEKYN
Each line names hits and unclear results; the compound was inactive in the other large screens.

CC(C)c1ccc(NS(=O)(=O)c2ccc3[nH]cc(C(=O)N4CCC(C(N)=O)CC4)c(=O)c3c2)cc1	pPAFAH FP inh 69.6
COC(=O)N1C[C@H](Oc2ncccn2)[C@H]2C[C@@H]1c1ccccc1O2	none (no result: PAFAH1B2 FP inh, PAFAH2 inh, PAFAH1B3 inh, pPAFAH FP inh)
Cc1ccc(NC(=O)c2cc(S(=O)(=O)N3CCCCC3)ccc2N2CCOCC2)cc1S(=O)(=O)N(C)C	PAFAH1B2 FP inh 27.1, PAFAH1B3 inh 25.5 (no result: pPAFAH FP inh)
Cc1ccc(-c2ccc(S(=O)(=O)NCC3CCCO3)cc2)cc1 (stereo not given)	none
CC1CCCCN1C(=O)COC(=O)c1cc([N+](=O)[O-])ccc1N (stereo not given)	none
CC(CNC(=O)COc1ccc2c(c1)OCO2)c1ccccc1 (stereo not given)	none
CC(C)c1ccc(NS(=O)(=O)c2ccc(-n3cccn3)cc2)cc1	pPAFAH FP inh 25
CN(C)CCCNC(=O)C[C@H]1C[C@H](C(=O)N2CCOCC2)[C@@]2(C)c3[nH]c4ccc(Cl)cc4c3CCN2C1=O	none
CCCCN(C(=O)c1c(C)[nH]c(C(=O)OCC)c1C)c1ccccc1	PAFAH1B2 FP inh 28.2
CCOc1ccc(NS(=O)(=O)c2ccc(C(=O)N3CC(C)OC(C)C3)cc2)cc1 (stereo not given)	pPAFAH FP inh 29.3
CC12CCC(C)(O1)C1C(=O)N(c3nccs3)C(=O)C12 (stereo not given)	none (no result: pPAFAH FP inh)
COc1ccc(/C=C2\SC(N3CCCCC3)=NC2=O)cc1OC	none
CCC(=O)Nc1ccccc1C(=O)N1CCOCC1	none
CCc1ccc(C(=O)/C=C/c2ccc([N+](=O)[O-])o2)cc1	pPAFAH FP inh 26.7
Cc1cccc(NS(=O)(=O)c2ccc(OCC(=O)N3CCCC3)cc2)c1	pPAFAH FP inh 34.1
O=C(N1CCCCC1)C1(c2ccccc2)CCCCC1	PAFAH1B2 FP inh 29.6
N#C/C(=C\c1cc2c(cc1Br)OCO2)c1ccc(C(=O)O)cc1	PAFAH1B2 FP inh 33
COC(=O)c1ccc(NC(=O)Nc2ccccc2F)cc1	none
CC(C)C(OC(=O)c1nsc(Cl)c1Cl)C(=O)NCc1ccccc1 (stereo not given)	pPAFAH FP inh 26
CN(C)c1ccsc1C(=O)NNS(=O)(=O)c1ccc(Cl)cc1	PAFAH1B2 FP inh 32
Cc1ccc2c(c1)c1c3n2CCN(C(=O)C2CC2)C3CCC1 (stereo not given)	none
CC(C)c1ccc(NS(=O)(=O)c2ccc(N3C(=O)CCC3=O)cc2)cc1	pPAFAH FP inh 29
CCOC(=O)[C@@H]1[C@H]2COc3ccccc3[C@H]2N2C(=O)N(c3cccc(F)c3)C(=O)[C@]12C	none
c1ccc2c(c1)[nH]c1ccccc12	PAFAH1B2 FP inh 24.9
N#Cc1ccc(CSc2nnc(NC(=O)C3CC(=O)N(c4ccc5c(c4)OCCO5)C3)s2)cc1 (stereo not given)	none (no result: TCR CD3 inh)
COc1ccc(/C=C\C(=O)CC(O)(c2ccccc2)C(F)(F)F)cc1 (stereo not given)	PAFAH1B2 FP inh 30.5
Cc1ccc2nc(-c3cccc(Cl)c3)c(Cc3ccsc3)n2c1	none (no result: PAFAH1B2 FP inh, PAFAH2 inh, PAFAH1B3 inh, pPAFAH FP inh)
Cc1cc2c(c(=O)o1)[C@@]1(C(=O)N(C)c3ccccc31)C1=C(CC(C)(C)OC1=O)O2	none (no result: PAFAH1B2 FP inh, PAFAH2 inh, PAFAH1B3 inh, pPAFAH FP inh)
COc1ccccc1NS(=O)(=O)c1cc(NC(=O)C2CCC2)ccc1N1CCCCC1	none
Cc1cccc(OCC(=O)Nc2nnc(S(=O)(=O)N3CCCCC3)s2)c1	none
O=C(O)c1ccc(NC2=C/C(=N/S(=O)(=O)c3ccccc3)c3ccccc3C2=O)cc1	PAFAH1B2 FP inh 30, PAFAH2 inh 48, PAFAH1B3 inh 63 (no result: pPAFAH FP inh)
O=C(CC1SC(=O)N(c2ccccc2)C1=O)Nc1cccc2ccccc12 (stereo not given)	pPAFAH FP inh 25
O=C1NC(=Nc2ccccc2)SC1Cc1cccc(Cl)c1Cl (stereo not given)	pPAFAH FP inh 29.1
CC(=O)c1ccc(NC(=O)C2CCCN(S(=O)(=O)c3cccc4nonc34)C2)cc1 (stereo not given)	PAFAH1B2 FP inh 29 (no result: TCR CD3 inh)
CC/C(=C\C(=O)c1ccncc1)Nc1ccc(O)cc1	TCR CD3 inh 51.3
COc1ccc(C)cc1NC(=O)COC(=O)c1ccccc1SCC(=O)N1CCCC1	none
COc1cc(/C=C/C(=O)OCC(=O)Nc2ccc(S(=O)(=O)N3CCCC3)cc2)ccc1O	none
Cc1cccc(C(=O)OCC(=O)N2CCCCCC2)c1	none
O=C(c1cc2n(n1)C(C(F)(F)F)CC(c1ccco1)N2)N1CCN(c2ccccn2)CC1 (stereo not given)	none
CC1CCN(S(=O)(=O)c2ccc3c(c2)N(CC(=O)NCCCN2C(C)CCCC2C)C(=O)CO3)CC1 (stereo not given)	none
COc1ccccc1-c1cc(C(=O)N2CCCC2)no1	none
COc1cc(C(=O)OCc2cccc(S(=O)(=O)N3CCOCC3)c2)ccc1OCC(C)C	none
O=c1oc2ccccc2c(Nc2cc3ccccc3cc2O)c1[N+](=O)[O-]	pPAFAH FP inh 27.3
CCOC(=O)c1ccc(N(CC(=O)NC2CCCCC2)C(=O)CNC(=O)c2ccco2)cc1	none
CCOc1cccc(=O)c2c(C)n(Cc3ccco3)c(C)c12	pPAFAH FP inh 33.2
CC1=NN(c2ccccc2)C(=O)/C1=C\c1c(C)[nH]n(-c2ccccc2)c1=O	none
CC(=O)N1CCN(C(=O)C2CCN(S(=O)(=O)c3ccccc3C(F)(F)F)CC2)CC1	none
Cc1ccc(NC2=C/C(=N\S(=O)(=O)c3cccs3)c3ccccc3C2=O)c(C)c1	PAFAH1B2 FP inh 30, PAFAH2 inh 34, PAFAH1B3 inh 65, pPAFAH FP inh 29 (no result: TCR CD3 inh)
CC1(OC(=O)CCc2ccccc2)C(=O)C=C2C=C(c3ccsc3)OC=C2C1=O (stereo not given)	pPAFAH FP inh 54.6 (no result: TCR CD3 inh, PAFAH1B2 FP inh, PAFAH2 inh, PAFAH1B3 inh)
O=S1(=O)c2ccccc2N=NN1Cc1cc(Cl)cc(Cl)c1	pPAFAH FP inh 33.4 (no result: TCR CD3 inh, PAFAH1B2 FP inh, PAFAH2 inh, PAFAH1B3 inh)
COC(=O)[C@]12C[C@H](CC(=O)N3CCSCC3)C(=O)N(Cc3ccccc3)C1=C[C@H](C(C)(C)C)O[C@@H]2C	none (no result: PAFAH1B2 FP inh, PAFAH2 inh, PAFAH1B3 inh, pPAFAH FP inh)
COC(=O)C1CCN(S(=O)(=O)CCNC(=O)c2ccc3c(c2)OCO3)CC1	none
Cc1ccc(SCC(=O)Nc2cccc(C)c2)cc1	PAFAH1B2 FP inh 29.3
O=C(CSc1ccc(F)cc1)Nc1ccccc1N1CCOCC1	PAFAH1B2 FP inh 26
COC(=O)c1sc(-c2ccc(C(C)(C)C)cc2)cc1NC(=O)COCC(=O)O	pPAFAH FP inh 28 (no result: PAFAH1B2 FP inh, PAFAH2 inh, PAFAH1B3 inh)
COC(=O)c1ccc2c(=O)n(CCCCCC(=O)N3CCN(c4ccccc4)CC3)c(=O)[nH]c2c1	none
Cc1ccccc1NC(=O)c1c(C)[nH]c(=S)c(C#N)c1-c1ccc(Cl)cc1	none (no result: PAFAH1B2 FP inh, PAFAH2 inh, PAFAH1B3 inh)
O=C(COC(=O)C1CCC1)NCc1ccccc1	none
O=C(COC(=O)c1ccccc1Cl)NC1CCCCCC1	PAFAH2 inh 79.1, pPAFAH FP inh 31.1
Cc1ccc(S(=O)(=O)N2CCOCC2)cc1NC(=O)COC(=O)CNC(=O)c1ccc(Oc2ccccc2)cc1	pPAFAH FP inh 28.4
CCCCC/C=C\C/C=C\C/C=C\C/C=C\CCCC(=O)O	pPAFAH FP inh 47 (no result: TCR CD3 inh, PAFAH1B2 FP inh, PAFAH2 inh, PAFAH1B3 inh)
Cc1ccc(CN2CCN(/N=C/C=C/c3ccccc3[N+](=O)[O-])CC2)cc1	none
Cc1ccc(CN(C(=O)c2csnn2)C(C(=O)NC2CCCC2)c2ccco2)cc1 (stereo not given)	none
Nc1c(C(=O)c2ccccc2)sc2snc(SCC(=O)c3ccccc3)c12	PAFAH2 inh 43.9, pPAFAH FP inh 27.1
